# Experimental data taken from PubChem BioAssay (NCI).
# Values joined by “and” are separate entries in the source; they are usually repeats but may differ in a detail not shown here. Identical values can stand only once. Compounds without any hit were thinned out: in the full panel of roughly 83,000, 20% have a hit.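 48-hour exposure, single concentration, 96-well plates; percent growth endpoint where 0 means no net growth. Active: below 10.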 Active and inactive are the calls of the source.
# Tested on: SW-620 colon
# Assay: NCI-60 one-dose screen, 48 h (100 = growth as untreated, 0 = no growth, -100 = all killed)
# Conditions: 10 µM
# Procedure: Growth inhibition of the SW-620 human tumor cell line is measured as a screen for anti-cancer activity. Cells are grown in 96 well plates and exposed to the test compound for 48 hours. Compounds are tested at a single concentration, which is 10^-5 M for most compounds. The reported endpoint is percent growth (GI% or GIPRCNT), where numbers from 0 - 100% represent growth inhibition, and numbers from -100% - 0 represent cell death. For example, a value of 40 represents 60% growth inhibition. A value of 0 means no net growth occurred over the course of the experiment. A value of -40 indicates 40% of cells at the beginning of the experiment died by the end of the experiment. A value of -100 means all cells are dead at the end of the experiment.
# NCI-60 Human Tumor Cell Lines Screen was performed using the standard one-dose NCI protocol, which is described in more detail at https://dtp.cancer.gov/discovery_development/nci-60/default.htm.
# Compounds with GIPRCNT values below 10 were considered active. Activity score was based on GIPRCNT using the following formula: […]
# Score is 0 for GIPRCNT values of 100 or above, 50 for GIPRCNT values of 0, and 100 for GIPRCNT values of -100.
row,Compound,growth
1,CC1(C)OB(c2ccc(Cn3cc(F)c(=O)[nH]c3=O)cc2)OC1(C)C,95.8% (inactive)
2,COc1ccc(Cl)cc1C(=O)NCCc1ccc(S(=O)(=O)NC(=O)NC2CCCCC2)cc1,99.3% (inactive) and 109% (inactive)
3,CCc1ccccc1-n1c(N)c(C#N)c(-c2ccc(OC)c(OC)c2)c(C#N)c1=O,116% (inactive)

# Same assay, conditions: 10 µM unless noted
row,Compound,growth
1,COc1ccc(NC(=S)Nc2ccccn2)cc1,102% (inactive)
2,CN(C)c1ccc(C(=C2C=CC(=[N+](C)C)C=C2)c2ccccc2Cl)cc1,-75.8% (active) and -78.1% (active)
3,O=CC(O)C(O)C(O)CO (stereo not given),107% (inactive) and 104% (inactive)
4,CCN(CC)C(=O)c1cccnc1,106% (inactive)
5,CN(C)c1ccc(/C=C(\C#N)c2ccccc2)cc1,18.1% (inactive) and 33.3% (inactive) and 21.8% (inactive)
6,CCC(=O)C(CC)c1cccc(OC)c1 (stereo not given),105% (inactive)
7,Cc1cc(N=Nc2ccc(C)c(N=Nc3cc(C)c(N)cc3N)c2)c(N)cc1N,94.8% (inactive) and 48.4% (inactive)
8,Oc1nc(NCCc2ccccc2)sc1/C=C1\C=Nc2ncccc21,7.8% (active) and 9.88% (active)
9,CCN(CC)C(=S)SSC(=S)N(CC)CC,77.2% (inactive) and 109% (inactive)
10,CNc1cc(-c2cccc(OC(F)(F)F)c2)nc2ccc(N3CCCC3)cc12,5.95% (active) and -18.2% (active) and 0.371% (active)
11,CN1CCN(Cc2occc(=O)c2O)CCN(C)CCN(Cc2occc(=O)c2O)CC1,113% (inactive) and 15.6% (inactive)
12,CC1=C[C@H]2c3c(c(O)c(O)c4oc5cc(O)cc(O)c5c(=O)c34)[C@H](c3cc(O)c(O)c4oc5cc(O)cc(O)c5c(=O)c34)[C@H]2C(C)(C)C1,-37.8% (active) and -80.9% (active)
13,NC(=S)NN=C1CCC(C2CCCCC2)CC1 (stereo not given),84.6% (inactive) and 88.6% (inactive)
14,COc1ccc2nc(Cl)cc(C)c2c1,102% (inactive) and 122% (inactive)
15,O=C(O)C1C2C=CC(C2)C1C(=O)O (stereo not given),104% (inactive) and 22.1% (inactive) and 103% (inactive)
16,COc1ccc(-c2cn[nH]c2-c2cc(OC)c(OC)c(OC)c2)cc1N,24.7% (inactive) and 27.7% (inactive)
17,O=C(c1ccc(Cl)cc1)C(NCCO)c1ccc(Cl)cc1 (stereo not given),101% (inactive) and 102% (inactive)

row,Compound,growth
1,N=C1N=C(N)CS1,102% (inactive)
2,CC(=O)Oc1cc(C(=O)O)cc(OC(C)=O)c1OC(C)=O,103% (inactive) and 107% (inactive)
3,O=C(CCc1ccc(O)cc1)N/N=C/c1cc(Br)ccc1O,59.5% (inactive)
4,COc1cc(C(=O)N/N=C/c2ccc(N(C)C)cc2)cc(OC)c1OC,26.2% (inactive)
5,OCCN1CCN(CCCN2c3ccccc3Sc3ccc(Cl)cc32)CC1,80.6% (inactive) and 83.8% (inactive)
6,N#CCCOc1ccccc1,106% (inactive)
7,CCC(C)C1(C2CCCC2)NC(=O)NC1=O (stereo not given),112% (inactive) and 98.9% (inactive)
8,CCN(CC)CCOc1ccc2c(c1)C(=O)c1cc(OCCN(CC)CC)ccc1-2,34.5% (inactive) and 26.1% (inactive)
9,O=C(O)CN(CCN(CC(=O)O)CC(=O)O)CCN(CC(=O)O)CC(=O)O,10.5% (inactive) and 109% (inactive)
10,CNC(=O)c1cccc(-c2ccc3c(N4CCOC[C@@H]4C)nc(N4CCOC[C@@H]4C)nc3n2)c1,11.4% (inactive) and 5.84% (active)
11,COc1ccc2ccccc2c1/C=N/N1CCCCC1,103% (inactive)
12,COc1cc2c(c(OC)c1OC)-c1ccc(OC)c(=O)cc1[C@@H](NC(C)=O)CC2,23.7% (inactive) and 18.3% (inactive) and 26.4% (inactive)
13,O=C1CCN(Cc2ccccc2)C(=S)N1,105% (inactive)
14,CCOC(=O)Nc1ccc2c(c1)/C(=N\NC(N)=S)c1ccccc1-2,80.7% (inactive) and 81.2% (inactive)
15,O=C(O)c1cc(C(=O)O)cc([N+](=O)[O-])c1,107% (inactive)
16,COc1cc(/C=N/Nc2nc3c([nH]2)c(=O)n(C)c(=O)n3C)ccc1O,105% (inactive) and 110% (inactive)
17,O=[N+]([O-])c1ccccc1N(S(=O)(=O)c1ccccc1)S(=O)(=O)c1ccccc1,102% (inactive) and 97.3% (inactive)

# Same assay, conditions: 50 µM
row,Compound,growth
1,CC1(C)OB(c2ccc(Cn3cc(F)c(=O)[nH]c3=O)cc2)OC1(C)C,34.2% (inactive)

# Same assay, conditions: 100 µM
row,Compound,growth
1,COc1ccc(Cl)cc1C(=O)NCCc1ccc(S(=O)(=O)NC(=O)NC2CCCCC2)cc1,82.9% (inactive)
2,CCc1ccccc1-n1c(N)c(C#N)c(-c2ccc(OC)c(OC)c2)c(C#N)c1=O,86.4% (inactive)
